Sampled rows, rich in hits. Any-hit rate of the full collection: about 6.1%.
ERG Ets-DNA blk: inhibitors of human ERG Ets domain-DNA interaction; AID 624246; fluorescence polarization, His-ERG Ets domain / labelled DNA; P11308; Potency, µM (titrated, usually from 76.9 µM), inactives show at the highest dose FP activity, negative = inhibition, most hits filed as inhibitors; 370,000 tested, 0.028% active; active = well fitted inhibition curve with a large enough effect in the polarisation, with a control signal flat; the % refers to the polarisation;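 note: polarization taken with two DNA probes labelled with fluorescein and Texas red; potency is the fitted concentration of half-maximal effect; % of control where 0% means no effect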
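His-tagged ERG Ets domain (1 uM in the protein solution; 300mM KCl, 50mM Tris-HCl, 1mM EDTA, 1mM DTT, pH 7.5) received compound, then a probe mix of 5 nM fluorescein-DNA and 100nM Texas-615-DNA. Fluorescence polarization was read for both dyes.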
D1 ag: activates the human D1 dopamine receptor; activation, % at 2 µM; 360,000 tested, 1% active; P21728; HEK293 T-REx D1 cells, calcium flux, agonist mode; in the data active = activation above about 30%; note: 0% is about no effect
Target sequence (P21728 whole entry, looked up): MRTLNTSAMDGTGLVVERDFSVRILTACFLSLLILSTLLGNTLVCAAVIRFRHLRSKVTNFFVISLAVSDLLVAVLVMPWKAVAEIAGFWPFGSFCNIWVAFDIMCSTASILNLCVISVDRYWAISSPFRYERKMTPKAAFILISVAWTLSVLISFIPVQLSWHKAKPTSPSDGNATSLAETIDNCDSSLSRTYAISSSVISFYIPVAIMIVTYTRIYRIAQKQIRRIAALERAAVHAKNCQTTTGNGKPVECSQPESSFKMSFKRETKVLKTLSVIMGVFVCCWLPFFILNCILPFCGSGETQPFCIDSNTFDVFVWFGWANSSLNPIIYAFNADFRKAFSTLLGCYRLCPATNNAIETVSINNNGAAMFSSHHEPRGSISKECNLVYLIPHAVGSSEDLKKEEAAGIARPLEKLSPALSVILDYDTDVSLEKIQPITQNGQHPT
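Tetracycline-induced HEK293 TREx D1 cells, force-coupled to calcium signalling, were dye-loaded with a no-wash calcium kit. Compound was pin-added after a 10 s baseline. Fluorescence was read kinetically at 1 cycle/s for 180 s, with calcium rises flagged as agonism.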
DRD3 agonist: agonists of human D3 dopamine receptor; P35462; D3R DiscoveRx beta-arrestin cells, luminescence, 90 min; max activation, %; 410,000 tested, 0.58% active; AID 652048; in the data active = max activation above about 30%; note: 0% is about no effect
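Cells at 1500/well, incubated overnight, then treated with pinned compounds (dopamine as control) for 90 min at 37 degrees C. DiscoveRx reagent added for 30 - 60 minutes at room temperature; luminescence read.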
D1 antag: antagonists of human D1 dopamine receptor | 360,000 tested, 3.2% active | P21728 | activity change, negative = inhibition, % at 10 µM | HEK293 TREx D1 cells, calcium flux, dopamine EC80; active compounds read low; in the data active = activity change below about -30%; note: % is set by controls: 0 for no effect and ±100 for the full control effect
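Inducible Hek293 Trex D1 cells (tetracycline, overnight, 30 C). Calcium dye 30–90 min RT. Antagonist mode: EC80 dopamine added after 180 s compound read.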
D1 PAM: human D1 dopamine receptor positive modulation; P21728; AID 504651; HEK293 TREx D1 cells, calcium flux, dopamine EC20 potentiation; potentiation, % at 10 µM; 360,000 tested, 0.036% active; in the data active = potentiation above about 30%; note: 0% is about no effect
D3 antag: antagonists of human D3 dopamine receptor. P35462. D3R cells, DiscoveRx beta-arrestin luminescence, antagonist mode; active compounds read low. max response, negative = inhibition, %. 360,000 tested, 2.5% active; in the data active = max response below about -50%; note: % is set by controls: 0 for no effect and ±100 for the full control effect
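Cells expressing the human receptor were seeded at 1500 cells/well, incubated overnight at 37 degrees C in 5% CO2, then exposed to library compounds with dopamine controls for 90 minutes at 37 degrees C before luminescent detection.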
The depositor's hits bear a star; . = not tested or not shown; ! = repeats disagree; [ ] = remark or other dose.

SMILES	ERG Ets-DNA blk	D1 ag	DRD3 agonist	D1 antag	D1 PAM	D3 antag
CCSc1oc(-c2ccc(F)cc2)nc1S(=O)(=O)c1ccc(C)cc1	-1%	21	-2	7	1	.
CC(=O)N1CCc2cc(S(=O)(=O)N3c4ccccc4CC3C)ccc21 (stereo unspecified)	.	10	-9	-4	-5	-51*
O=C(CSc1nnc(CNC(=O)c2c(F)cccc2Cl)o1)Nc1cccc(F)c1	7%	8	-2	-33*	-3	.
N#CCC1c2ccccc2CCN1C(=O)Nc1cccc(C(F)(F)F)c1 (stereo unspecified)	1%	6	-33	-3	-2	-15
C[C@H](NC(=O)c1cc2cc(Cl)ccc2n1C)C(=O)N1CCC(C(=O)O)CC1	0%	3	3	7	-9	-8
O=C(NN1C(=O)c2cc(Br)ccc2NC1c1cc(Br)cc(Br)c1O)c1ccncc1 (stereo unspecified)	3%	4	-16	-4	-6	-66*
CCN1c2ccccc2-c2nc3ccccc3n2C1c1ccccn1 (stereo unspecified)	0%	1	-10	-7	2	23
CCN(c1ccccc1)S(=O)(=O)c1ccc(Cl)c(NC(=O)COC(=O)c2ccc(O)cc2)c1	-8%	8	5	-4	-4	11
CN1CCN(Cc2ccc(Sc3ccc(Cl)cc3)c([N+](=O)[O-])c2)CC1	5%	79*	-44	-22	0	-55*
Cc1oc(=O)c(NC(=O)c2ccc(Cl)cc2)cc1C(=O)c1ccccc1	1%	-1	-8	-7	-4	-80*
CNCCC1Sc2ccccc2Oc2ccccc21 (stereo unspecified)	-14%	81*	-12	11	-8	-4
Cc1cc(=O)n(Cc2cccc(Br)c2)c2c1c(C)nn2-c1ccccc1	-3%	14	-2	-79*	-6	.
O=[N+]([O-])c1ccc(Sc2cccc3cccnc23)c([N+](=O)[O-])c1	12%	2	-13	.	-1	-55*
COc1ccc(NC(=O)Cn2cc(S(=O)(=O)c3ccc(C)cc3)c(=O)c3ccccc32)cc1OC	1%	4	-3	-3	-2	.
O=C(Nc1nc2n(n1)C(c1ccc(F)cc1)C=C(c1ccccc1)N2)c1ccc(Cl)cc1 (stereo unspecified)	-2%	2	2	6	-2	.
COc1ccc(-n2ncc3c(NCc4cccnc4)ncnc32)cc1	-2%	0	7	-8	-5	22
O=C(Cn1ncc(Cl)c(Cl)c1=O)c1ccc(Cl)cc1	1%	1	-7	-25	-7	-55*
CC(C)c1ccc(NC(=O)CCNS(=O)(=O)c2ccc3[nH]c(=O)oc3c2)cc1	-1%	3	-6	17	-4	-29
CCOC(=O)c1c(C)[nH]c(C)c1C(=O)COC(=O)/C=C/c1ccc(OC(F)F)cc1	-4%	2	0	3	33*	-16
COCCN(CC(=O)Nc1cccc(C)c1C)C(=O)Cc1ccsc1	-5%	.	5	.	.	3
COc1cc2ccccc2cc1C(=O)Nc1ccc2oc(-c3ccc(F)cc3Cl)nc2c1	-1%	-2	4	4	1	.
COc1ccc(S(=O)(=O)N2CCN(CC(=O)c3c(N)n(C)c(=O)n(C)c3=O)CC2)cc1OC	.	.	-4	.	.	-4
COC(=O)C(=Cc1ccccc1[N+](=O)[O-])C(=O)OC	-3%	3	-6	31	-4	-58*
CCCCc1nc2cc(C(=O)N3CCN(c4cnccn4)CC3)ccc2o1	-12%	0	2	-7	1	14
COc1ccccc1CNC(=O)CC(C)C	5%	4	1	-32*	-7	-9
SMILES	ERG Ets-DNA blk	D1 ag	DRD3 agonist	D1 antag	D1 PAM	D3 antag
COc1ccccc1C1CCN(Cc2c(C)[nH]c3ccccc23)CC1	-1%	15	-18	0	-16	-89*
Clc1ccc(-c2csc(=Nc3cccnc3)n2CCCn2ccnc2)cc1Cl	-4%	6	-2	13	-5	-4
Cc1ccc(S(=O)(=O)N2CCOCC2)cc1NC(=O)COC(=O)c1cccnc1Cl	13%	4	11	-64*	-6	-2
CCC(C)NC(=O)Cn1cc(S(=O)(=O)N2CCN(c3ccccc3F)CC2)c2ccccc2c1=O (stereo unspecified)	10%	2	-6	2	-2	-10
CS(=O)(=O)N(CC(=O)Nc1ccc2c(c1)OCO2)Cc1ccccc1	.	1	-3	-6	-5	-4
COCCCn1c(SCc2nnc(-c3ccccc3)o2)nc2sc3c(c2c1=O)CCC3	1%	1	11	6	-6	14
Cc1c(Cl)cccc1NC(=S)N/N=C/c1ccccc1Cl	3%	2	0	0	0	28
CCCCn1c(-c2cccc(Br)c2)nc2cc3[nH]c(=O)c(C(C)C)nc3cc21	0%	-1	63*	5	-9	39
CC(C)(C)n1nc2c(c1NC(=O)Cc1cccs1)CSC2	.	2	.	-81*	.	.
CCOc1ccc(-c2nc(CSCC(=O)NCc3ccco3)c(C)o2)cc1	-9%	4	2	-37*	-6	74
Cc1cccnc1C(NC(=O)C1CCN(CCCc2ccccc2)CC1)c1ccc(Cl)cc1 (stereo unspecified)	.	.	-16	.	.	-78*
Cn1cccc1Cc1nnc(SCC(=O)N2CCCCCC2)n1-c1ccc(F)cc1	-6%	3	4	-3	-5	2
Cc1cc(C)c(C2C(C#N)=C(N)Oc3n[nH]c(C)c32)cc1CN1CCCC1 (stereo unspecified)	-1%	2	-31	6	-2	-112*
CSc1cccc(NC(=S)NCCCN2CCN(c3ccc(F)cc3)CC2)c1	-3%	11	-8	-76*	-5	11
COc1ccc(CC(=O)OCC(=O)c2ccc(OC)c(OC)c2)cc1	.	3	4	-31*	-5	0
Cc1cccc(C)c1-n1nnnc1C(c1ccccc1OC(F)(F)F)N1CCN(C/C=C/c2ccccc2)CC1 (stereo unspecified)	.	.	-8	.	.	-95*
COc1c([N+](=O)[O-])c(=O)n(-c2ccccc2)c2ccccc12	1%	2	4	-8	1	24
O=C(COc1ccc(Cl)cc1)OCC(=O)N1CCCCCC1	9%	1	7	-34*	7	20
CCOC(=O)CNC(=O)N1CCCC(C(=O)c2ccc3c(c2)OCO3)C1 (stereo unspecified)	4%	0	1	-17	4	15
O=C1OCCC1=COCCOC=C1CCOC1=O	.	.	6	.	.	18
O=C(c1ccc(S(=O)(=O)N2CCCC2)cc1)N(Cc1ccco1)C1CCS(=O)(=O)C1 (stereo unspecified)	-5%	3	-4	0	-2	-14
Cc1ccc(SCC(=O)Nc2cc([N+](=O)[O-])ccc2O)cc1	9%	30*	-4	-26	-10	-18
CC1CN(C(=O)C(C)N2CCN(c3ccccc3Cl)CC2)CC(C)O1 (stereo unspecified)	-6%	1	-6	-37*	-8	-1

Compound activity deposited in PubChem by National Center for Advancing Translational Sciences (NCATS).
